{"source": "PubChem BioAssay (NCATS)", "note": "Records with an inconclusive call do not appear. Unmarked numbers belong to inactive results. Active and inactive are the calls of the source. The call rests on the fitted dose curve; in most records, active means well fitted cell-killing curve with a large enough effect; inconclusive means small, poorly fitted or top-dose-only effect, or effect the other way; inactive means no such curve, though single readings can be large or run the other way."}
{"experiment": "Quantitative High-Throughput drug screen in 47 multiple myeloma cell lines against the NCATS MIPE library collection: KMS28PE_JCRB cell viability assay (AID 1918983); further: nearly all actives have a fitted effect of over 35% in size; further: potency means the concentration at half of the fitted maximal effect", "settings": "KMS28PE multiple myeloma viability, CellTiter-Glo ATP, 48 h; series mostly up to 45.8 µM; viability, % of DMSO control: at the top concentration", "source_text": "PI: Beverly A. Mock Ph.D.\nLaboratory of Cancer Biology and Genetics,\nCenter for Cancer Research, National Cancer Institute,\nNational Institute of Health, Bethesda, Maryland\nDrug resistance and disease progression are common in multiple myeloma (MM) patients, underscoring the need for new therapeutic combinations. […] We hypothesized that effective combinations would reduce MYC expression and enhance p16 activity. […] These preclinical data identify potentially useful drug combinations for evaluation in drug-resistant MM and reveal potential mechanisms of combined drug sensitivity.\nDescribed herein is the primary MIPE qHTS used to cherrypick compounds. Validated compounds were then further tested for potential synergistic activiy.\n[1] Peat TJ, Gaikwad SM, Dubois W, Gyabaah-Kessie N, Zhang S, Gorjifard S, Phyo Z, Andres M, Hughitt VK, Simpson RM, Miller MA, Girvin AT, Taylor A, Williams D, D'Antonio N, Zhang Y, Rajagopalan A, Flietner E, Wilson K, Zhang X, Shinn P, Klumpp-Thomas C, McKnight C, Itkin Z, Chen L, Kazandijian D, Zhang J, Michalowski AM, Simmons JK, Keats J, Thomas CJ, Mock BA. Drug combinations identified by high-throughput screening promote cell cycle transition and upregulate Smad pathways in myeloma. Cancer Lett. 2023 Aug 1;568:216284. doi: 10.1016/j.canlet.2023.216284. Epub 2023 Jun 24. PMID: 37356470; PMCID: PMC10408729.\nSEQUENCE No. (e.g., 1, 2, 3, etc.); […] (e.g., Cells, Incubation, Reagent, etc.); VALUE and DESCRIPTION.\n1; Cells; 5 uL; white, solid bottom 1536-well Greiner assay plate.\n2; Compounds; 23 nL; Kalypsis pin tool (Wako USA) equipped with a 1536-well pin head to transfer to the assay plates.\n3; Incubation; 48 hours; 37C incubation.\n4; Reagent;5uL; CellTiter Glo (Promega).\n5; Detector; 425V; Luminescence; Viewlux PerkinElmer.\nNOTES (numbers refer to Sequence numbers above)\n1. The cell-based screening methods employed in this study were like those previously published. Briefly, the corresponding myeloma cell lines were screened in 1,536-well plates with 500 cells, 5-uL per well for inhibition of cell viability (assessed by measuring ATP levels with CellTiterGlo).\n2. NCATS MIPE 4.0 library of approved and investigational drugs were added using the Kalypsis pin tool. Wells treated with DMSO only for 100% viability and media only for 0% viability were used as controls.\n3. The assay plates were covered and incubated for 48 hours in a 37C, 5% CO2 incubator with controlled humidity.\n4. After 48 hours, CellTilter-GloTM luminescent substrate mix (Promega) reagent was added to the assay plate and plates we incubated for 5 min at room temperature.\n5. Signal was measured as median relative luminescence units on a ViewLux (PerkinElmer) multiplate reader.\n[1] Heske CM, Davis MI, Baumgart JT, Wilson K, Gormally MV, Chen L, Zhang X, Ceribelli M, Duveau DY, Guha R, Ferrer M, Arnaldez FI, Ji J, Tran HL, Zhang Y, Mendoza A, Helman LJ, Thomas CJ. Matrix Screen Identifies Synergistic Combination of PARP Inhibitors and Nicotinamide Phosphoribosyltransferase (NAMPT) Inhibitors in Ewing Sarcoma. Clin Cancer Res. 2017 Dec 1;23(23):7301-7311. doi: 10.1158/1078-0432.CCR-17-1121. Epub 2017 Sep 12. PMID: 28899971; PMCID: PMC6636827.", "units": {"viability, % of DMSO control": "%"}}
{"compound": "CNC(=O)N1N=C(c2ccc(N)cc2)c2cc3c(cc2CC1C)OCO3", "note": "(configuration not stated)", "Potency": "4.69 µM (active)"}
{"compound": "CNC(=O)c1ccc(N2C(=S)N(c3ccc(C#N)c(C(F)(F)F)c3)C(=O)C23CCC3)cc1F", "viability, % of DMSO control": 153}
{"compound": "Cn1c(CCCC(=O)O)nc2cc(N(CCCl)CCCl)ccc21", "Potency": "7.43 µM (active)"}
{"compound": "Fc1ccc(C(OCCN2CCN(CCCc3ccccc3)CC2)c2ccc(F)cc2)cc1", "Potency": "23.5 µM (active)"}
{"compound": "O=C(O)C(=O)c1cn(Cc2ccccc2)c2ccc(-c3ccc(OC(F)(F)F)cc3)cc12", "Potency": "3.32 µM (active)"}
{"compound": "CNCC(O)c1ccc(O)cc1", "note": "(configuration not stated)", "viability, % of DMSO control": 124}
{"compound": "CCCC(C)(COC(N)=O)COC(=O)NC(C)C", "note": "(configuration not stated)", "viability, % of DMSO control": 127}
{"compound": "CN(C)CCc1ccc(O)cc1", "viability, % of DMSO control": 110}
{"compound": "N[C@@H](Cc1ccc(N(CCCl)CCCl)cc1)C(=O)O", "Potency": "16.6 µM (active)"}
{"compound": "COc1ccc(C(=O)c2c(C)n(CCN3CCOCC3)c3ccccc23)cc1", "viability, % of DMSO control": 130}
{"compound": "Cc1cccc(C)c1NC(=O)CN1CCCC1=O", "viability, % of DMSO control": 110}
{"compound": "COC[C@@H](NC(C)=O)C(=O)NCc1ccccc1", "viability, % of DMSO control": 124}
{"compound": "C[C@@H]1[C@@H](CC(C[C@H]2O[C@@H]3O[C@]4(C)CC[C@@H]5[C@H](C)CC[C@@H]([C@H]2C)[C@@]35OO4)C[S+](=O)([O-])c2ccc(COC(=O)N(C)C)cc2)O[C@@H]2O[C@]3(C)CC[C@H]4[C@H](C)CC[C@@H]1[C@@]24OO3", "note": "(some centres not stated)", "Potency": "0.209 µM (active)"}
{"compound": "CN(C)CCN(C)CCc1ccc(Cl)c(Cl)c1", "viability, % of DMSO control": 117}
{"compound": "O=C1CC[C@@]2(O)[C@H]3Cc4ccc(O)c5c4[C@@]2(CCN3CC2CC2)[C@H]1O5", "viability, % of DMSO control": 104}
{"compound": "O=c1[nH]c2ccccc2n1CCCN1CCC(n2c(=O)[nH]c3cc(Cl)ccc32)CC1", "viability, % of DMSO control": 103}
{"compound": "NCC1(CC(=O)O)CCCCC1", "viability, % of DMSO control": 131}
{"compound": "C[C@@H]1[C@@H](C(=O)C[C@H]2O[C@@H]3O[C@]4(C)CC[C@@H]5[C@H](C)CC[C@@H]([C@H]2C)[C@@]35OO4)O[C@@H]2O[C@]3(C)CC[C@H]4[C@H](C)CC[C@@H]1[C@@]24OO3", "Potency": "0.418 µM (active)"}
{"compound": "COC[C@H]1OC(=O)c2coc3c2[C@@]1(C)C1=C(C3=O)C2CCC(=O)[C@@]2(C)C[C@H]1OC(C)=O", "note": "(some centres not stated)", "Potency": "6.62 µM (active)"}
{"compound": "Cc1sc2c(c1C)C(c1ccc(Cl)cc1)=N[C@@H](CC(=O)OC(C)(C)C)c1nnc(C)n1-2", "Potency": "0.235 µM (active)"}
{"compound": "COC1(CS(=O)c2ccccc2)CCN(CCc2c[nH]c3ccc(F)cc23)CC1", "note": "(configuration not stated)", "Potency": "8.33 µM (active)"}
{"compound": "C[C@@H]1O[C@@H](O[C@H]2C[C@@H](O)[C@]3(CO)[C@H]4[C@H](O)C[C@]5(C)[C@@H](C6=CC(=O)OC6)CC[C@]5(O)[C@@H]4CC[C@]3(O)C2)[C@H](O)[C@H](O)[C@H]1O", "Potency": "0.0209 µM (active)"}
